Experimental findings from PubChem BioAssay (NCATS) are described below.

Assay [1] is described as follows: qHTS assay to identify small molecule inhibitors of chordoma cells - UCH-1 (AID 1259355). Further: nearly all actives have a fitted effect of over 55% in size. Further: potency means the concentration at half of the fitted maximal effect; series mostly up to about 46 µM. The method, boiled down: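 A 48hr growth-inhibition format: each drug tested at 15 concentrations together with added auranofin, camptothecin, doxorubicin, rubitecan and topotecan, with cell viability quantified as CellTiter-Glo luminescence.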
Assay [2] is described as follows: P-glycoprotein substrates identified in KB-8-5-11 adenocarcinoma cell line, qHTS therapeutic library screen (AID 1346987). Further: nearly all actives have a fitted effect of over 65% in size. Further: potency means the concentration at half of the fitted maximal effect. On activity change, negative = cytotoxicity: series mostly up to about 44 µM; on the % scale 0 is the no-effect control and ±100 the full control effect. In outline:
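In this qHTS, P-gp-rich KB-8-5-11 cells received library compounds across a concentration range. Viability was quantified by luminescence after 72 h at 37 degree C.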
Background: Quantitative high-throughput screening tests each substance at several concentrations.

Assay [3] can be described thus: qHTS Assay for Identifying Gametocytocidal Compounds (AID 743244). Further: potency means the concentration at half of the fitted maximal effect.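 On max response: on the % scale 0 is the no-effect control and ±100 the full control effect; actives lower the fluorescent signal which means gametocytes are killed.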 To be noted: P. falciparum 3D7 stage III-V gametocytes, alamarBlue, 72 h; max response: stronger effect = lower value. In outline:
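Stage III–V gametocytes of P. falciparum 3D7 were seeded at 20,000 cells/well onto pre-dispensed compounds. After 72 h, 37 °C, 5% CO2, alamarBlue was added for another 24 h.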

A short description of assay [4]: qHTS assay to identify small molecule inhibitors of chordoma cells - UCH-2 (AID 1259356). Further: series mostly up to about 46 µM; on the % scale 0 is the no-effect control and ±100 the full control effect.
Assay [5] in a line: P-glycoprotein substrates identified in KB-3-1 adenocarcinoma cell line, qHTS therapeutic library screen (AID 1346986). Further: nearly all actives have a fitted effect of over 60% in size. The method, boiled down: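 Using luminescence to quantify ATP, parental and P-gp-overexpressing KB cells were compared after 72 h compound titration. KB-8-5-11 was also run with the P-gp inhibitor tariquidar.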
Assay [6] in a line: qHTS assay for cell viability of the p53RE-bla HCT-116 cell line (AID 743292). Further: nearly all actives have a fitted effect of over 55% in size. Further: potency means the concentration at half of the fitted maximal effect. On activity change, negative = cytotoxicity: on the % scale 0 is the no-effect control and ±100 the full control effect. The method, boiled down:
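Luminescent ATP quantitation (CellTiter-Glo) served as the viability read-out; reagent was added after 16 h compound exposure at 37 C and read after 30 min at room temperature. Cells: p53RE-bla HCT-116, 4,000 per well.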

A short description of assay [7]: qHTS assay for cell viability of HEK293 cells (AID 743288). Further: nearly all actives have a fitted effect of over 50% in size. Further: potency means the concentration at half of the fitted maximal effect. On max response: on the % scale 0 is the no-effect control and ±100 the full control effect. To be noted: ATP luminescence (CellTiter-Glo), 18 h; max response: stronger effect = lower value. The method, boiled down: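 HEK293, 18 h, 37 C, ATP luminescence. Cells at 2,000/well were allowed at least 5 h to settle before dosing; CellTiter-Glo developed 30 min at RT.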

Molecules are shown by their SMILES. Several values for one entry are separate records, joined by “and”; a condition that tells them apart may be missing. Equal values may be shown once. Records with an inconclusive call do not appear. Some compounds were tested as several samples or in several runs, with calls that do not always agree. Activity calls are given as the source filed them. The call rests on the fitted dose curve; in most records, active means well fitted curve in the direction sought with a large enough effect; inconclusive means small, poorly fitted or top-dose-only effect, or another doubt; inactive means no such curve, though single readings can be large; an effect the other way counts as inactive or inconclusive.

Take `COC(COC(N)=O)C1=C(N2CC2)C(=O)C(C)=C(N2CC2)C1=O` (centres undefined): the Potency in assay [1] is 2.24 µM (active); in assay [2] it was 6.51 µM (active).

Regarding `CCN1C[C@]2(COC)[C@H](O)C[C@H](OC)[C@@]34[C@@H]5C[C@@]6(O)[C@H](OC(=O)c7ccccc7)[C@@H]5[C@@](OC(C)=O)([C@@H]([C@H](OC)[C@H]23)[C@@H]14)[C@@H](O)[C@@H]6OC`, in assay [3], the max response was -5.96% (inactive). Further, the Potency entry in assay [1] and in assay [2] was “inactive” throughout.

In the case of `CCC1(c2ccccc2)C(=O)NC(=O)NC1=O`, the Potency entry in assay [4] and in assay [2] was “inactive” in each case.

In the case of `C[C@@H]1C(=O)O[C@H]2[C@H](O)[C@@]34[C@@H]5OC(=O)[C@@]3(O[C@@H]3OC(=O)[C@@H](O)[C@@]34[C@H](C(C)(C)C)[C@H]5O)[C@@]12O`, the Potency result in assay [5] and in assay [2] was “inactive” throughout.

Consider `COc1cc(C)[nH]c(=O)c1CNC(=O)c1c(C)n([C@H](C)C2CCOCC2)c2ccccc12`, for which the Potency result in assay [5] and in assay [2] was “inactive” each time.

In the case of `CN1C2CCC1CC(OC(c1ccccc1)c1ccc(Cl)cc1)C2` (centres undefined), the Potency in assay [3] is 17.8 µM (active). In addition, the Potency result in assay [1] and in assay [4] was “inactive” in each case.

For `O=[N+]([O-])c1ccc(F)c([N+](=O)[O-])c1`, the max response in assay [3] is 6.65% (inactive). For the same compound, the Potency entry in assay [6], in assay [1] and in assay [4] was “inactive” each time.

With `O=CC=O`, the max response was 1.75% (inactive) in assay [3] and -6.19% (inactive) in assay [7]. Besides, the Potency entry in assay [6], in assay [4] and in assay [2] was “inactive” throughout.

On to `CC(N)Cc1c[nH]c2ccccc12` (centres undefined), for which the Potency result in assay [5] and in assay [2] was “inactive” each time.

As for `COc1ccc2c(c1OC)C(=O)OC2C1c2cc3c(cc2CCN1C)OCO3` (centres undefined), the max response in assay [7] is -5.26% (inactive). For the same compound, the Potency result in assay [6] and in assay [1] was “inactive” throughout.

For the compound `COCC1OC(=O)c2coc3c2C1(C)C1=C(C3=O)C2CCC(=O)C2(C)CC1O` (centres undefined), the Potency entry in assay [5] and in assay [2] was “inactive” in each case.

Turning to `CCN1CC2(COC)C3[C@@H](OC)C4C1C3(C1C[C@]3(O)[C@H](OC(=O)c5ccccc5)C1[C@]4(OC(C)=O)[C@@H](O)[C@@H]3OC)[C@H](OC)C[C@H]2O` (some centres undefined), the Potency result in assay [5] and in assay [2] was “inactive” throughout.

For the compound `C[C@H]1CC[C@@H]2[C@@H](C)[C@H]3[C@H](C[C@H]4[C@@H]5CC=C6CC(O[C@@H]7O[C@H](CO)[C@H](O)[C@H](O[C@@H]8O[C@H](CO)[C@@H](O)[C@H](O)[C@H]8O)[C@H]7O[C@H]7O[C@@H](C)[C@H](O)[C@@H](O)[C@H]7O)CC[C@]6(C)[C@H]5CC[C@]34C)N2C1` (some centres undefined), the max response in assay [3] was -0.257% (inactive). The values for the Potency in assay [7] and in assay [6] were 12.6 µM (active) and 70.8 µM (active), respectively. Besides, the Potency entry in assay [4] was “inactive”.

For `C=C[C@H]1CN2CC[C@H]1C[C@@H]2[C@@H](O)c1ccnc2ccccc12`, the Potency entry in assay [4] was “inactive”.

Take `COC(=O)[C@@H]1[C@H]2CC[C@@H](C[C@H]1OC(=O)c1ccccc1)N2C`: the max response in assay [3] is 5.25% (inactive). The Potency result in assay [4] and in assay [2] was “inactive” in each case.

As to `C=CCC1(C(C)CCC)C(=O)N=C(S)NC1=O` (centres undefined), in assay [3], the max response is -3.05% (inactive). In addition, the Potency entry in assay [1] and in assay [2] was “inactive” throughout.

Turning to `O=[N+]([O-])C(Br)(CO)CO`, in assay [7], the Potency is 50.1 µM (active). The Potency entry in assay [6], in assay [4] and in assay [2] was “inactive” throughout.

Take `CCCCCCn1c(=O)c(C(=O)Nc2ccc(C(=O)OCCC)cc2)c(O)c2ccccc21`: the outcome in assay [5] and in assay [2] was “inactive [at 9.29 µM]” in each case.

`O=C1C2CC=CCC2C(=O)N1SC(Cl)(Cl)Cl` (centres undefined): the Potency was 10 µM (active) in assay [7] and 12.6 µM (active) in assay [1]. In addition, in assay [6], the Potency entry is “inactive”.

With `COc1cc(CCNCc2ccccc2O)c(OC)cc1C#N`, the Potency entry in assay [5] is “inactive”.

With `C/C=C(\C)C(=O)OC1CC2C(CC=C3CC(OC4CC(OC)C(OC5CC(OC)C(OC6OC(C)C(OC7OC(CO)C(O)C(O)C7O)C(OC)C6O)C(C)O5)C(C)O4)CCC32C)C2(O)CCC(C(C)=O)C12C` (centres undefined), the outcome in assay [5] was “inactive [at 9.29 µM]”. The activity change, negative = cytotoxicity in assay [2] is 9.6% [at 9.29 µM] (inactive).

Consider `C=C(C)[C@H]1O[C@H]2CC[C@@]3(C)[C@@](O)(CC[C@H]4[C@@H]5OC(C)(C)[C@H]6C[C@@H]7C(=C)Cc8c(Cl)cc9[nH]c(c5c9c8[C@@]76O)[C@@]43C)[C@]23O[C@@H]3[C@H]1O`, for which the Potency entry in assay [5] and in assay [2] was “inactive” throughout.

Regarding `[O]=[Cr](=[O])([OH])[O][Cr](=[O])(=[O])[OH]`, the max response in assay [3] is 21.1% (inactive) and 18.4% (inactive). Besides, the Potency was 39.8 µM (active) and 15.8 µM (active) in assay [7]; 31.6 µM (active) and 25.1 µM (active) and 22.4 µM (active) in assay [6]; 2.24 µM (active) and 4.47 µM (active) in assay [1]; 23.1 µM (active) and inactive in assay [2].

As to `O=C(O)c1ccnc2cc(C(OCCN3CCCCC3)c3ccccc3Cl)[nH]c12` (centres undefined), the Potency result in assay [5] and in assay [2] was “inactive” throughout.

In the case of `COc1cc(C(=O)O[C@H]2[C@@H]3C=CO[C@@H](O[C@@H]4O[C@H](CO)[C@@H](O)[C@H](O)[C@H]4O)[C@@H]3[C@@]3(CO)O[C@@H]23)ccc1O`, the Potency entry in assay [5] and in assay [2] was “inactive” in each case.

Take `C=C[C@H]1[C@H](O[C@@H]2O[C@H](CO)[C@@H](O)[C@H](O)[C@H]2O)OC=C2C(=O)OCC[C@H]21`: the Potency result in assay [5] and in assay [2] was “inactive” throughout.

`C#CCN1CC(=O)N(COC(=O)C2C(C=C(C)C)C2(C)C)C1=O` (centres undefined): in assay [7], the max response is -15.4% (inactive). The Potency result in assay [6], in assay [1] and in assay [4] was “inactive” in each case.

For the compound `Cc1c(Cl)cccc1S(=O)(=O)Nc1nc(CC(=O)N2CCN(C)CC2)cs1`, the Potency result in assay [5] and in assay [2] was “inactive” each time.

For `O=C1C=C2C=C[C@@H]3C[C@@]2(O1)[C@H]1CCCCN31`, the Potency in assay [3] was 7.08 µM (active). The Potency entry in assay [4] is “inactive”.

`C[C@]12CC[C@@H](O)C[C@H]1CC[C@@H]1[C@@H]2CC[C@]2(C)C(=O)CC[C@@H]12`: the Potency entry in assay [5] and in assay [2] was “inactive” each time.

Regarding `[Cl-].[Cl-].[Hg+2]`, the Potency in assay [7] was 44.7 µM (active); in assay [2], 3.66 µM (active). The Potency result in assay [6] and in assay [4] was “inactive” each time.

Turning to `CN1[C@H]2C[C@H](OC(=O)[C@H](CO)c3ccccc3)C[C@@H]1[C@@H](O)C2`, in assay [2], the Potency entry was “inactive”.

Regarding `CC(C)(C)c1cc(C(C)(C)C)c2c(c1)C(O)(C(F)(F)F)C(=O)O2` (centres undefined), the Potency entry in assay [5] and in assay [2] was “inactive” throughout.

On to `COC1CC(OC2CCC3(C)C(CCC4C3CCC3(C)C(C5=CC(=O)OC5)C(OC(C)=O)CC43O)C2)OC(C)C1OC1OC(CO)C(O)C(O)C1O` (centres undefined), for which the Potency in assay [2] was 0.685 µM (active).

In the case of `CN1C(=O)N(c2ccc(C#N)c(C(F)(F)F)c2)C(=O)[C@]1(CO)c1ccccc1`, the Potency entry in assay [5] and in assay [2] was “inactive” throughout.

For `C[C@]12CC[C@H]3[C@@H]([C@H](O)CC4=CC(=O)CC[C@@]43C)[C@@H]1CC[C@@H]2O`, in assay [2], the Potency result is “inactive”.

As to `COC(=O)C1(C)CCC(O)C2(C)c3c(O)cc(C(C)C)cc3C(O)C(OC(C)=O)C12` (centres undefined), the Potency result in assay [5] and in assay [2] was “inactive” in each case.

As to `CN(C(=O)Cc1ccccc1)C(CN1CCCC1)c1ccccc1` (centres undefined), the Potency result in assay [2] is “inactive”.

With `CCN1C[C@]2(COC(=O)c3ccccc3N3C(=O)C[C@H](C)C3=O)CC[C@H](OC)[C@@]34[C@@H]5C[C@H]6[C@H](OC)[C@@H]5[C@](O)(C[C@@H]6OC)[C@](O)([C@@H](OC)[C@H]23)[C@@H]14`, the Potency result in assay [5] and in assay [2] was “inactive” each time.
